# The full ranking holds about 9,900 sequences; the median of “r (bound/input frequency ratio)” is about 0.7, and the highest 2% start at about 6.5. This excerpt belongs to a sample that is enriched for the highest values.
# B1: ENSMUSG00000042529.435|Kcnj12|146:150 (ssRNA)
# RNA: GGGAGUUCUACAGUCCGACGAUCGCUUCGAUAUCCGCAUGCUAAGAGAGAGAGAGAGAGAGAGAGAGAGAGAGAGAGAGAGAGCUGCACAGGAUGAAGCAGCUGCCCUGAGCCCAUCUGGUGCUGUGCACCUGGUCCUUGUCCAGCCGAGGGCCUGGGGGCAGAAGAACACACCAUAGGGAGGCCCUUCAUACGGUGUCUGCCCUAUGUGAGGUCAUAGAAUGUUAAAUCUAUUUUAAACGGUGAAACUGGAGAAUUUUCAUGUUAUUUUCAAUAAUAGUGGUAUCUAAAGAUGUAGGCAACACUCUUGCGGUCGCACUAGUGUGGAAUUCUCGGGUGUCAAGG
# B2: ENSMUSG00000035202.98|Lars2 (ssRNA)
# RNA: GGGAGUUCUACAGUCCGACGAUCGCUUCGAUAUCCGCAUGCUAUCCUGCUCAGUACGAGAGGAACCGCAGCUAGCUUGUGUCUCCAGUGUCUUUUACCAUCACAGGCCCUGGCUCUGUGCUACCUCCCUAGAAUACCUGUGGUUCAUCACCUUCAGCUCACACUCCAUUCAGACAAUGCUCACUUAGGCCUACAAGCAAGGGAGAGGCUUAAGCACAAGGUCUUUAAGCUUGAUACUGUGCCUGGUCUCAAUGCCUAGAAAUUCCAACUUAACUGUCGCUAUCAUAAAGGAUUUUAAAUUUUUCUCUUGCGGUCGCACUAGUGUGGAAUUCUCGGGUGUCAAGG
# B3: ENSMUSG00000090935.628|Synj2bp (ssRNA)
# RNA: GGGAGUUCUACAGUCCGACGAUCGCUUCGAUAUCCGCAUGCUAGUCUUAAACUGAUUAGUAACACUAUGACUUACCCUGAGAUCUAAGUAUUGCUAUAAAGAGACUGAAGAGGAGAGAAUAAAGUAUUUUCCUAGGACUACAUAGUUGGUAAAAGAGAAUCAUGAUUUAAACUCUGGACUAUGGAUGGCAGUAUCAGUAAUAUUCCCUCAUAGCUAGCAGUCCUCAUGCAAGGUCUCUGAACAAAAGCAACGUAUCACCUGCAAAUGCUUGGGUUUCAUCCCAUUCUUAUGGAGUGAGAUGAGCUCUUGCGGUCGCACUAGUGUGGAAUUCUCGGGUGUCAAGG
# B4: ENSMUSG00000061578.1408|Ksr2|69:73 (ssRNA)
# RNA: GGGAGUUCUACAGUCCGACGAUCGCUUCGAUAUCCGCAUGCUACUCCACGGACCUCAGGCCCACUGUUUUCUCCAUGUCUGUCUGUACUGACUGUUGCAGAAUGAGCUGAUCAUACAUCUUGAUUCUCCAUUUUCCUUCUGGACCACAUGUCUCUUCCUUUUCCUUUUUAGAUCUGUCUUGCUCUCUGUCUCUCUCACUCAUUGCCAACAUGUUGCUGGGAAAGAAUAUUUGAUUUAGAUGCCAAUCAGGAAGGCAAGUAGGAUGGAUGGAUGAGUGAGUGGAUAGGUAGGUAUAUAAAUGGACUCUUGCGGUCGCACUAGUGUGGAAUUCUCGGGUGUCAAGG
# Target: TDP-43 (Homo sapiens, UniProt Q13148 1-414)
# Assay: RNA Bind-n-Seq with designed 260-mer pool; 25 mM Tris-HCl, 150 mM KCl, 3 mM MgCl2, BSA (printed 500 mg/mL), 20 units/mL SUPERase IN; pH not stated; 500 nM RNA pool, 1 h, 4 C; TDP-43 5, 50, 500 nM; high values mean tight binding
# Conditions: protein: recombinant; tags: SBP (GST cleaved off with PreScission; pGEX-GST-SBP)
# How it was run: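 Binding (R) is the ratio of each oligo's mapped-read-normalized abundance in the bound fraction to its abundance in the input. To obtain it, SBP-tagged recombinant TDP-43 (5, 50 or 500 nM) on streptavidin beads was incubated with 500 nM of an in vitro-transcribed 260-nt 3′ UTR oligo pool for 1 h at 4 °C in 25 mM Tris-HCl, 150 mM KCl, 3 mM MgCl2, BSA and SUPERase IN. The RNA retained after washing was released with biotin, then reverse transcribed, amplified by PCR and sequenced.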
# Sequence of TDP-43 (Q13148 whole entry): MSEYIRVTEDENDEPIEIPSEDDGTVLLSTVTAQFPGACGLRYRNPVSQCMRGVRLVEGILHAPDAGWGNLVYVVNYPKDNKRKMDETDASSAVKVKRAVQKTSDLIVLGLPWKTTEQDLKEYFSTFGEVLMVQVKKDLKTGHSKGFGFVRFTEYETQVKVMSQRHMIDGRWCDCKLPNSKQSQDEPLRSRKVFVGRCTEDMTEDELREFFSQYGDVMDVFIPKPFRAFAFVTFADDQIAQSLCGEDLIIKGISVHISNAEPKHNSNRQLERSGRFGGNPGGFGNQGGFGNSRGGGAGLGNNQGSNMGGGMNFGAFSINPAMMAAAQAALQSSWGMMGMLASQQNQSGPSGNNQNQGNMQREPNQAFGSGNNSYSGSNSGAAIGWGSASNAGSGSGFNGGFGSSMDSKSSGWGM
row,Binder,binding signal
1,B1,4.76 R (bound/input frequency ratio)
2,B2,0.339 R (bound/input frequency ratio)
3,B3,0.125 R (bound/input frequency ratio)
4,B4,0.845 R (bound/input frequency ratio)

# Source: article PMC12864922, “TDP-43 directly inhibits mRNA accumulation in neurites through modulation of mRNA stability”
